About 5,100 (1.2%) of roughly 410,000 compounds were called active. Entries that show only a call come without a potency. Roughly 8% stayed inconclusive and do not appear here. The sample holds actives, similar compounds and a random draw of the others, so the mix is not that of the screen. A number with no mark means an inactive call. Calls come from the whole dose curve; tested in HEK293T cells.
experiment: High Throughput Screening for Foot and Mouth Disease Virus Antivirals; conditions: FMDV antiviral cell-based qHTS; series mostly up to 57.9 µM; note: read-out not given here; nearly all actives have a fitted effect of over 45% in size
Potency is the fitted concentration of half-maximal effect.

Row | SMILES | Potency | activity change, negative = inhibition
1 | Cc1cccc(-n2ncc(C(=O)N3CCN(c4ccc(Cl)cc4)CC3)c2C2CCN(C(=O)OC(C)(C)C)CC2)c1 | inactive | 
2 | CC(C)=CC1C(C(=O)O)C1(C)C (configuration not stated) | inactive | 
3 | Cc1ccc2nc(NC(=O)c3nc(SCc4ccccc4F)ncc3Cl)sc2c1 | inactive | 
4 | COc1ccccc1C(=O)N[C@@H]1c2ccccc2C2(CCN(C(=O)c3csnn3)CC2)[C@H]1OC | inactive | 
5 | O=C(Nc1cccc(F)c1)N1CC2(CCN(C(=O)c3cnccn3)CC2)C1 | inactive | 
6 | O=C(/C=C/Sc1ncn[nH]1)c1ccc(Cl)cc1 | 28.2 µM (active) | 
7 | Cc1ccc(C)n1-c1nnc(N2CCC(C(=O)NCc3ccc(F)cc3)CC2)s1 | inactive | 
8 | CCCCNC(=O)c1ccc2c(c1)NC(=O)C(C(C)C)N2 (configuration not stated) | inactive | 
9 | CC(=O)c1c(O)c(C)c(O)c(Cc2c(O)c3c(c(C(=O)/C=C/c4ccccc4)c2O)OC(C)(C)C=C3)c1O | inactive | 
10 | CC(O)[C@@H](N)C(=O)O (some centres not stated) | inactive | 
11 | CCOc1ccc(NC(=O)CN(Cc2ccccc2)S(=O)(=O)c2ccc(Cl)cc2)cc1 | inactive | 
12 | NCCCNCCCCN(CCCN)/[N+]([O-])=N/O | inactive | 
13 | CSc1nnc(NC(=O)c2nc(S(=O)(=O)Cc3ccc(C)cc3)ncc2Cl)s1 | 12.6 µM (active) | 
14 | CC(=O)Oc1c2c(c3c(c1CC=C(C)C)O[C@@]14C(=CC5CC1C(C)(C)OC4(C/C=C(\C)C(=O)O)C5=O)C3=O)OC(C)(CCC=C(C)C)C=C2 (some centres not stated) | 20 µM (active) | 
15 | CCn1c(=O)c2ccccc2n(CC(=O)N2CCCc3ccccc32)c1=O | inactive | 
16 | COc1ccccc1NC(=O)c1oc2ccccc2c1NC(=O)COc1ccccc1OC | inactive | 
17 | CCN(CC)S(=O)(=O)c1ccc(N(C)Cc2cccc(OC)c2OC)nc1 | 20 µM (active) | 
18 | O=C(OCc1ccccc1F)c1ccc2c(c1)OCCO2 | inactive | 
19 | CCC(C)NC(=O)Cn1c(=O)n(-c2ccc(Cl)cc2)c(=O)c2c3c(sc21)CCCC3 (configuration not stated) | inactive | 
20 | COc1ccccc1N1CCN(C[C@@H]2CN3C(=O)N(C)c4ccccc4C3=N2)CC1 | inactive | 
21 | CC(C)C(=O)NC(C)c1nnc2n1CCN(Cc1cccc3ncccc13)CC2 (configuration not stated) | inactive | 
22 | O=C(c1ccco1)N1CCC[C@@]2(CCN(Cc3nccs3)C2)C1 | inactive | 
23 | O=c1c2sccc2nc(SCc2cc(=O)n3ccccc3n2)n1-c1ccc(Br)cc1 | inactive | 
24 | CCOC(=O)C(=Cc1ccccc1OC)C(=O)OCC | 28.2 µM (active) | 
25 | Cc1cccc(N2CCN(C(=O)c3cc4c(=O)[nH]c5ccccc5c4n3C)CC2)c1C | 31.6 µM (active) | 

Row | SMILES | Potency | activity change, negative = inhibition
26 | COc1ccc(-c2cc(C(=O)Nc3sc4c(c3C(N)=O)CCCC4)no2)cc1 | inactive | 
27 | CCc1ccccc1OCCSc1nc(-c2cccs2)nc2cc(=O)[nH]n12 | inactive | 
28 | O=C(O)c1c(CNCc2cccc(F)c2)c2ccccc2n1Cc1ccccc1 | inactive | 
29 | CCCC(=O)Nc1ccc(C(=O)N/N=C/c2ccc[nH]2)cc1 | 28.2 µM (active) | 
30 | COc1ccc(-n2c(=O)c(C)nc3cnc(N4CCOCC4)nc32)cc1 | inactive | 
31 | O=c1c(-c2cccs2)nc2cnc(Oc3ccccc3)nc2n1-c1ccccc1 | inactive | 
32 | CN(Cc1cccc2ncccc12)C(=O)c1cnn(-c2nccc(-c3ccccc3F)n2)c1C1CC1 | 3.98 µM (active) | 
33 | CCc1c2c(nc3ccc(O)cc13)-c1cc3c(c(=O)n1C2)COC(=O)[C@]3(O)CC | inactive | 
34 | Cc1ccc(-n2ncc3c(=O)n(Cc4cccc(C(F)(F)F)c4)cnc32)cc1C | inactive | 
35 | COc1ccc(CC(=O)Nc2ccc(-c3nc4ccccc4s3)c(C)c2)cc1 | inactive | 
36 | O=C(NCCCN1CCN(c2cccc(Cl)c2)CC1)c1nnc(Cc2ccc(F)cc2Cl)o1 | inactive | 
37 | CCCNc1ncnc2c1c(-c1ccccc1)cn2-c1ccc(OCC)cc1 | inactive | 
38 | COc1cc(Cl)c(C)cc1NC(=O)COC(=O)c1cc(SC)ccc1Cl | inactive | 
39 | COc1ccc(N2CCN(C(=O)CSc3nnc4ncccn34)CC2)cc1 | inactive | 
40 | O=C(c1csnn1)N1CCC[C@@]2(CCN(c3cccc(-c4ccccc4)c3)C2)C1 | inactive | 
41 | CCCCN(CC)CCCNC(=O)CS(=O)(=O)Cc1nc(-c2cccc(OC)c2)oc1C | inactive | 
42 | O=C(Cc1ccc(Cl)cc1)NCC(c1cccs1)S(=O)(=O)c1ccc(Cl)cc1 (configuration not stated) | inactive | 
43 | CCOc1ccc(CNC(=O)c2cccc(Nc3nc4ccccc4n4nnnc34)c2)cc1OC | 7.08 µM (active) | 
44 | COc1ccccc1CNc1ncnc2ccc(-c3ccc4c(c3)OCO4)cc12 | inactive | 
45 | COc1ccccc1-c1ccnc(-n2ncc(C(=O)NCCc3ccncc3)c2C)n1 | inactive | 
46 | CC1=C(c2ccc(F)cc2)S(=O)(=O)N=C1N1CCC(C(=O)NCCc2ccccc2C)CC1 | inactive | 
47 | CS(=O)(=O)N1CCC2(CC1)CN(c1ccncc1)C2 | inactive | 
48 | CCc1nc2cccnc2n1-c1ccc(C(=O)O)cc1 | inactive | 
49 | Cn1c(=O)c2c(nc(Br)n2CCSc2nc3ccccc3o2)n(C)c1=O | inactive | 
50 | CN(C)C(=O)c1ccc(-c2cncnc2Nc2ccccc2)cc1 | inactive | 

Row | SMILES | Potency | activity change, negative = inhibition
51 | NC1=CC(=O)C(=O)c2cccnc21 | 39.8 µM (active) | 
52 | O=C(Nc1cccc(F)c1)N1CCC2(CC1)CCN(S(=O)(=O)c1ccccc1)CC2 | inactive | 
53 | COc1cccc(Cn2c(=O)c(-c3ccccc3)nc3cnc(OC)nc32)c1 | inactive | 
54 | CC(C)NC[C@H](O)c1ccc2ccccc2c1 | inactive | 
55 | CC(C)(C)c1ccc(Oc2ccc(N)cc2)cc1 | 2.51 µM (active) | 
56 | CC(C)(CNC(=O)c1ccc(Cl)c(S(=O)(=O)N2CCc3ccccc3C2)c1)N1CCOCC1 | 12.6 µM (active) | 
57 | O=C(CCS(=O)(=O)c1ccccc1)N(Cc1cccnc1)c1nc2c(F)cccc2s1 | inactive | 
58 | COc1ccccc1-c1cc(NCc2cccs2)ncn1 | inactive | 
59 | Cc1ccc(CN2CCC(CNC(=O)c3cnn(-c4ccc(C)cc4)c3C3CCN(C(=O)OC(C)(C)C)CC3)CC2)cc1 | inactive | 
60 | CCN(CC(=O)NCCc1ccccc1)S(=O)(=O)c1ccc(C)cc1 | inactive | 
61 | COc1ccc(N(Cc2ccc(N(C)C)cc2)C(=O)c2ccc(S(C)(=O)=O)cc2)cc1 | inactive | 
62 | CC(C)C(N)C(=O)OCCOCn1cnc2c(=O)[nH]c(N)nc21 (configuration not stated) | inactive | 
63 | COC(=O)c1cnc(N2CCN(c3ccccc3OC)CC2)c2ccccc12 | inactive | 
64 | Cc1ccc(C)c(N2CCN(C(=O)CCCCn3c(=O)[nH]c4ccccc4c3=O)CC2)c1 | 20 µM (active) | 
65 | COc1ccc(CCNC2=C(Cl)C(=O)N(Cc3ccccc3)C2=O)cc1OC | 25.1 µM (active) | 
66 | COc1ccc(-c2cc(-c3ccc(F)cc3)nc3c2COc2ccccc2-3)cc1 | inactive | 
67 | Cc1nnc(NC(=O)CSc2nc3c([nH]c4ccccc43)c(=O)n2-c2cccc(Cl)c2)s1 | inactive | 
68 | COc1ccc2[nH]cc(CCNCc3ccc(Br)cc3)c2c1 | inactive | 
69 | Cn1nccc1C(=O)NCC1CCC2(CCN(Cc3c(O)ccc4ccccc34)CC2)O1 (configuration not stated) | inactive | 
70 | CCCC(=O)Nc1ccc(NC(=O)c2sc3ccccc3c2Cl)cc1 | inactive | 
71 | COc1ccc(-n2nnc(-c3nsc(NC(=O)c4ccc(C)c(C)c4)n3)c2C)cc1Cl | inactive | 
72 | CC1CCN(S(=O)(=O)c2ccc3c(c2)n(C)c(=O)n3C)CC1 | inactive | 
73 | COc1ccc(S(=O)(=O)N2CCCCCC2)cc1C(=O)N(C)Cc1cccc(OC)c1OC | inactive | 
74 | Cc1ccc(-c2nc(S(=O)(=O)c3ccc(C)cc3)c(N3CCCCCC3)o2)cc1 | inactive | 
75 | CCOC(=O)c1c(C)[nH]c(C)c1S(=O)(=O)N1CCC(C(=O)Nc2ccc(C)c(Cl)c2)CC1 | inactive | 

Row | SMILES | Potency | activity change, negative = inhibition
76 | CCn1cc(CN2CCC(C(=O)Nc3cccc(-c4cccc(Cl)c4)c3)CC2)c(C)n1 | inactive | 
77 | COC(C[C@H](O)CC(=O)[C@@H](C)OCc1ccccc1)OC | inactive | 
78 | COCC1CCCN(Cc2ccc3c(c2)CN(C(=O)c2ccnn2C)CCO3)C1 (configuration not stated) | inactive | 
79 | COc1ccc(C2=Nn3c(nnc3-c3ccccc3OC)SC2)cc1OC1CCCC1 | 14.1 µM (active) | 
80 | C=C1O[C@@](CO)(n2cnc3c(N)ncnc32)[C@H](O)[C@@H]1O | inactive | 
81 | CCCCC/C=C\C/C=C\C/C=C\C/C=C\CCCCCC(=O)NCCO |  | -8.95% [at 6.7 µM]
82 | CCOc1cc(/C=C(/C#N)c2ccc(Cl)cc2)cc(Cl)c1OCC(=O)O | 8.91 µM (active) | 
83 | COCCn1c(=O)c(-c2cc(F)cc(F)c2)nc2cnc(N3CCNCC3)nc21 | inactive | 
84 | COc1ccc(S(=O)(=O)NCc2cccn2Cc2cccc(C)c2)cc1 | inactive | 
85 | CCOc1ccc(N(Cc2ccccc2)C(=O)c2nc(S(C)(=O)=O)ncc2Cl)cc1 | 15.8 µM (active) | 
86 | COc1cccc(-c2ccc(SCC(=O)N3CCN(c4ccccc4)CC3)nn2)c1 | 12.6 µM (active) | 
87 | COc1ccc(OC)c(-c2csc(-c3c(N)c(C(=O)c4ccccc4)n4ccccc34)n2)c1 | inactive | 
88 | Cn1cnc(C(F)(F)F)c1-c1ccc([N+](=O)[O-])cc1 | inactive | 
89 | CS(=O)(=O)N1CCC2(CC1)CN(Cc1ccccc1)C2 | inactive | 
90 | O=C(COC(=O)c1ccccc1)c1ccc2c(c1)OCCO2 | 12.6 µM (active) | 
91 | CN1C2CC3CC1C(O3)C2O (configuration not stated) | inactive | 
92 | CCOc1ccc(NS(=O)(=O)c2ccc(C(=O)NCC3CCCO3)cc2)cc1 (configuration not stated) | inactive | 
93 | COc1ccc(C2=NS(=O)(=O)N(C)C(C(=O)N3CCCCC3)=C2)cc1 | inactive | 
94 | Cc1c(C(=O)NCC2CCCN(C)C2)cnn1-c1nccc(-c2ccco2)n1 (configuration not stated) | inactive | 
95 | COC(=O)C1CCCCN1Cc1ccc2c(c1)CN(Cc1cc(OC)c3c(c1)OCO3)CCO2 (configuration not stated) | inactive | 
96 | CC(=O)c1cc(CN2CCC(C(=O)Nc3cccc(-c4cscn4)c3)CC2)cs1 | 20 µM (active) | 
97 | NCCC(=O)c1ccccc1N | inactive | 

— PubChem BioAssay AID1159524 (National Center for Advancing Translational Sciences (NCATS), 2015)
